Reference: PubChem BioAssay (NCATS)
Inconclusive results are not listed. Activity calls are given as the source filed them. Calls come from the whole dose curve; as a rule, active = well fitted cell-killing curve with a large enough effect; inconclusive = small, poorly fitted or top-dose-only effect; inactive = no such curve, though single readings can be large or run the other way.

experiment: qHTS of pediatric cancer cell lines to identify multiple opportunities for drug repurposing: Primary screen for Rh41 cells (AID 1347108); details: Rh41 rhabdomyosarcoma viability, CellTiter-Glo luminescence, 48 h; series mostly up to 46 µM; activity change, negative = cytotoxic: at the top concentration;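 note: luminescence drop marks cytotoxic hits; nearly all actives have a fitted effect of over 70% in size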
Text: Drug repurposing or repositioning has been offered as a strategy for drug development in oncology programs. This approach has special potential for childhood cancers and other rare or orphan diseases, where the expected return on new drug development has been a disincentive to pharmaceuticals. […] In this project we exploit the poly-pharmacology of drugs to discover new indications via phenotypic screening of a panel of 19 well-characterized cell lines derived from solid tumors seen in children and adolescents. The goal is to identify approved drugs with previously unrecognized anticancer properties that has the potential to reveal new mechanisms and biological processes involved in carcinogenesis or drug resistance. We employed a titration-based paradigm (quantitative high-throughput screening or qHTS), where all compounds were tested at multiple concentrations for their effect on cell viability. Concentration-response curves (CRCs) were derived directly from the primary screen, and both potency and efficacy values were used to identify compounds with robust bioactivity profiles. We screened the NIH Chemical Genomics Center (NCGC) Pharmaceutical Collection (NPC) and Mechanism Interrogation Plate (MIPE) small molecule collections of approved and investigational compounds against these cell lines; and measured metabolically active cells after 48 hours of compound treatment as a proxy for cell viability. […] Assay Submitter: Nathalia J. Martinez, National Center for Advancing Translational Sciences, National Institutes of Health, Rockville, MD, USA; email: natalia.martinez@nih.gov Shen, M et al. Quantitative high-throughput phenotypic screening of pediatric cancer cell lines identifies multiple opportunities for drug repurposing. Oncotarget 2017 Dec 19;9(4):4758-4772. PMID 29435139.
The cells were obtained from University of North Carolina (UNC), Pediatric Preclinical Testing Program (PPT), and Coriell Institute (CI). qHTS cell viability assay: Cells were assayed in growth media at a density of 500-1,000 cells/well. Five microliters of cells were dispensed into 1,536-well, white, solid-bottom, TC-treated plates (Greiner Bio One) using a multidrop dispenser and incubated at 37 degrees C, 5% CO2, under a humidified atmosphere for 5 hours. Twenty-three nanoliters of compounds and controls (neutral control DMSO or positive control bortezomib at final concentration of 2.3 µM) were subsequently transferred by Kalypsys pintool. For primary screens, the MIPE collection was tested at 11-point dilutions (final concentrations range from 0.78 nM to 46 µM) and the NPC collection at 8-point dilutions (final concentrations range from 0.59 nM to 46 µM). Compounds tested in follow-up screens were assayed at 11-point dilutions. Cells were incubated for 48 hours, followed by addition of 3 µL of CellTiter-Glo (Promega). After a 15 min incubation at room temperature, samples were analyzed for luminescence intensity using a ViewLux High-throughput CCD imager equipped with clear filters.

With `CCCNC(C)(C)COC(=O)c1ccccc1` as the molecule, how does the “activity change, negative = cytotoxic” value read?
Its value is 14% (inactive).

With `COc1ccc(NS(=O)(=O)c2ccc(N)cc2)nn1` as the molecule, how does the “activity change, negative = cytotoxic” value read?
Its value is 30.9% (inactive).

With `CC(C)=CCC/C(C)=C/CO` as the molecule, how does the “activity change, negative = cytotoxic” value read?
Its value is 23.6% (inactive).

With `CC(C(=O)O)c1ccc2c(c1)Cc1cccnc1O2` (stereo not given) as the molecule, how does the “activity change, negative = cytotoxic” value read?
The value was 19.3% (inactive).

With `CN/C(=C\[N+](=O)[O-])NCCSCc1csc(CN(C)C)n1` as the molecule, how does the “activity change, negative = cytotoxic” value read?
The value was 25.6% (inactive).

With `CC(=O)N(CC(O)CN(C(C)=O)c1c(I)c(C(=O)NCC(O)CO)c(I)c(C(=O)NCC(O)CO)c1I)c1c(I)c(C(=O)NCC(O)CO)c(I)c(C(=O)NCC(O)CO)c1I` (stereo not given) as the molecule, how does the “activity change, negative = cytotoxic” value read?
The value was 32.7% (inactive).

For `O=C(O)CCCCC1CCSS1` (stereo not given), which “activity change, negative = cytotoxic” value is on record?
Its value is 35.1% (inactive).

For `O=C(O)COC(=O)Cc1ccccc1Nc1c(Cl)cccc1Cl`, which “activity change, negative = cytotoxic” value is on record?
The value was 23.9% (inactive).

For `CC(C)CCCC(C)CCCC(C)CCCCC(C)CCCC(C)CCCC(C)C` (stereo not given), which “activity change, negative = cytotoxic” value is on record?
The value was 31.3% (inactive).

For `NS(=O)(=O)c1ccc(NC(=O)CCC(=O)O)cc1`, which “activity change, negative = cytotoxic” value is on record?
Its value is 14.6% (inactive).

For `CCN(CC)CCc1nc(-c2ccccc2)no1`, which “activity change, negative = cytotoxic” value is on record?
Its value is 25% (inactive).

Which “activity change, negative = cytotoxic” value does the source give for `CC(C)(C)NCC(O)COc1cccc2c1CCC(=O)N2` (stereo not given) here?
Its value is 17.3% (inactive).

Which “activity change, negative = cytotoxic” value does the source give for `O=C(Cn1ccnc1[N+](=O)[O-])NCCO` here?
The value was 25.4% (inactive).

For `NC(=O)N[C@@H](CCC(=O)O)C(=O)O`, which “activity change, negative = cytotoxic” value is on record?
Its value is 26.5% (inactive).

Which “activity change, negative = cytotoxic” value does the source give for `CCCCC1(COC(=O)CCC(=O)O)C(=O)N(c2ccccc2)N(c2ccccc2)C1=O` here?
Its value is 27.1% (inactive).

With `C[N+](C)(C)CC[N+]1(C)Cc2c(Cl)c(Cl)c(Cl)c(Cl)c2C1` as the molecule, how does the “activity change, negative = cytotoxic” value read?
The value was 21.7% (inactive).

For `FC(F)(F)C(Cl)Br` (stereo not given), which “activity change, negative = cytotoxic” value is on record?
The value was 5.16% (inactive).

Which “activity change, negative = cytotoxic” value does the source give for `CN1CCN(C(=O)C2CCCCC2)CC1` here?
The value was 30.5% (inactive).

For `O=C1C(c2[nH]c3ccccc3c2O)=Nc2ccccc21`, which “activity change, negative = cytotoxic” value is on record?
The value was 0.0532% (inactive).

With `C=CCN1C[C@H](C(=O)N(CCCN(C)C)C(=O)NCC)C[C@@H]2c3cccc4[nH]cc(c34)C[C@H]21` as the molecule, how does the “activity change, negative = cytotoxic” value read?
The value was 23% (inactive).

Which “activity change, negative = cytotoxic” value does the source give for `COc1ccc(O)cc1` here?
Its value is 4.32% (inactive).

Which “activity change, negative = cytotoxic” value does the source give for `C[C@@H](c1ncncc1F)C(O)(Cn1cncn1)c1ccc(F)cc1F` (stereo not given in full) here?
Its value is 17% (inactive).

Which “activity change, negative = cytotoxic” value does the source give for `CNc1c2c(nn1C)CCCC2` here?
Its value is 22.7% (inactive).

For `Cc1ncc(CO)c(CN)c1O`, which “activity change, negative = cytotoxic” value is on record?
Its value is 18.1% (inactive).

For `CC(=O)Oc1cccc(O)c1`, which “activity change, negative = cytotoxic” value is on record?
The value was 19% (inactive).

Which “activity change, negative = cytotoxic” value does the source give for `CN(C(=O)c1c(O)c2ccccc2n(C)c1=O)c1ccccc1` here?
The value was 24.9% (inactive).

Which “activity change, negative = cytotoxic” value does the source give for `Cc1c(C(=O)NCCO)[n+](=O)c2ccccc2n1[O-]` here?
The value was 15.9% (inactive).

With `CC(=O)NCc1c(I)c(NC(C)=O)c(I)c(C(=O)O)c1I` as the molecule, how does the “activity change, negative = cytotoxic” value read?
The value was 21.3% (inactive).

Which “activity change, negative = cytotoxic” value does the source give for `NC(=O)CCCCC1CCSS1` (stereo not given) here?
Its value is 20.6% (inactive).

Which “activity change, negative = cytotoxic” value does the source give for `CC(C)CCOC(=O)c1ccc(N(C)C)cc1` here?
Its value is 22.8% (inactive).

For `CC(=O)Nc1ccc(OCCOCCOc2ccc(NC(C)=O)cc2)cc1`, which “activity change, negative = cytotoxic” value is on record?
Its value is 19.8% (inactive).

For `NC(=O)NS(=O)(=O)c1ccc(N)cc1`, which “activity change, negative = cytotoxic” value is on record?
The value was 24.7% (inactive).

For `C=CCOc1ccccc1OCC(O)CNC(C)C` (stereo not given), which “activity change, negative = cytotoxic” value is on record?
The value was 19% (inactive).

With `CCCCCCCC(=O)OCC(O)CO` (stereo not given) as the molecule, how does the “activity change, negative = cytotoxic” value read?
The value was 14.6% (inactive).

With `Cn1cc(C(=O)[C@@H]2CCc3nc[nH]c3C2)c2ccccc21` as the molecule, how does the “activity change, negative = cytotoxic” value read?
Its value is 0.43% (inactive).

Which “activity change, negative = cytotoxic” value does the source give for `COc1ccc2cc(CCC(C)=O)ccc2c1` here?
The value was 35.4% (inactive).

With `CC(=O)N(CC(O)CO)c1c(I)c(C(=O)NCC(O)CO)c(I)c(C(=O)NCC(O)CO)c1I` (stereo not given) as the molecule, how does the “activity change, negative = cytotoxic” value read?
Its value is 18.5% (inactive).

For `CC1(c2ccccc2)OC(C(=O)O)=CC1=O` (stereo not given), which “activity change, negative = cytotoxic” value is on record?
Its value is 24.4% (inactive).

Which “activity change, negative = cytotoxic” value does the source give for `CC(=O)[C@@]1(O)CC[C@H]2[C@@H]3C[C@H](C)C4=CC(=O)C=C[C@]4(C)[C@@]3(F)[C@@H](O)C[C@@]21C` here?
Its value is 14.8% (inactive).

Which “activity change, negative = cytotoxic” value does the source give for `Cc1c(C)c2c(c(C)c1OC(=O)c1cccnc1)CC[C@@](C)(CCC[C@H](C)CCC[C@H](C)CCCC(C)C)O2` here?
Its value is 18% (inactive).
